What is called AC50 is the concentration giving half of the maximal activity seen.

Read-out in assay [1]: Protein phosphatase 2A (PPP2R4), PTPA (gene 5524)
Put plainly: LTEA_HepaRG_PPP2R4: Life Technologies and Expression Analysis (LTEA) Assay for Protein phosphatase 2A (PPP2R4) using HepaRG (AID 2283522). The settings on record: mRNA level, 48 h; actives raise or lower the signal. In outline: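 Expression was quantified by Fluidigm qRT-PCR normalised to three housekeeping genes after 48 h treatment. Human HepaRG cells received an 8-point series from 100 µM downward by half-logs, in duplicate with 0.5% DMSO vehicle and 1 mM phenobarbital as induction control.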

Read-out in assay [2]: solute carrier (SLC22A1), SLC22A1 (gene 6580)
Kind of assay: LTEA_HepaRG_SLC22A1: Life Technologies and Expression Analysis (LTEA) Assay for solute carrier (SLC22A1) using HepaRG (AID 2283524).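 For AC50: differentiated human HepaRG liver cells in serum-free induction medium.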 Particulars: mRNA level, 48 h; actives raise or lower the signal. The method, boiled down: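 qRT-PCR readout (TaqMan, Fluidigm arrays) of SLC22A1 transcript, normalized to three housekeeping genes; bidirectional curve fit relative to 0.5% DMSO vehicle. Differentiated human HepaRG cells, 48 h chemical exposure, top concentration 100 uM, half-log steps, eight points.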

Read-out in assay [3]: Pyruvate Dehydrogenase Kinase 4 (PDK4), PDK4 (gene 5166)
Kind of assay: LTEA_HepaRG_PDK4: Life Technologies and Expression Analysis (LTEA) Assay for Pyruvate Dehydrogenase Kinase 4 (PDK4) using HepaRG (AID 2283525). Particulars: mRNA level, 48 h; actives raise or lower the signal. The method, boiled down:
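HepaRG (human liver line), 48 h chemical exposure, 8-pt half-log CRC top 100 uM, 0.5% DMSO vehicle, duplicates. Readout: TaqMan qRT-PCR of PDK4 mRNA, housekeeping-normalized; gain/loss fit relative to DMSO baseline.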

Read-out in assay [4]: NAD(P)H dehydrogenase [quinone] 1 (NQO1), NQO1 (gene 1728)
Kind of assay: LTEA_HepaRG_NQO1: Life Technologies and Expression Analysis (LTEA) Assay for NAD(P)H dehydrogenase [quinone] 1 (NQO1) using HepaRG (AID 2283526). Particulars: mRNA level, 48 h; actives raise or lower the signal. The method, boiled down: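 NQO1 transcript induction or loss measured by TaqMan qRT-PCR, referenced to three housekeeping genes and fitted bidirectionally against 0.5% DMSO. HepaRG cultures exposed 48 h, duplicate, eight-point half-log series, top 100 uM.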

Read-out in assay [5]: Nuclear factor erythroid 2-related factor 2 (Homo sapiens) (UniProt Q16236)
Put plainly: LTEA_HepaRG_NFE2L2: Life Technologies and Expression Analysis (LTEA) Assay for Nuclear factor erythroid 2-related factor 2 (NFE2L2) Transcription Factor using HepaRG (AID 2283527).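 Note: TaqMan qRT-PCR transcript level normalised to ACTB GAPDH and POLR2A housekeeping genes.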 Particulars: mRNA level, 48 h; actives raise or lower the signal. In outline:
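HepaRG, 48 h dosing, 8-pt half-log series from 100 uM in 0.5% DMSO, duplicates. Read-out: NFE2L2 mRNA by qRT-PCR (ACTB/GAPDH/POLR2A normalization). Bidirectional curve fit vs DMSO baseline.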

Read-out in assay [6]: succinate dehydrogenase complex iron sulfur subunit B (SDHB), SDHB (gene 6390)
Kind of assay: LTEA_HepaRG_SDHB: Life Technologies and Expression Analysis (LTEA) Assay for succinate dehydrogenase complex iron sulfur subunit B (SDHB) using HepaRG (AID 2283528). Particulars: mRNA level, 48 h; actives raise or lower the signal. The method, boiled down:
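HepaRG cells (~100,000/well, plated 48 h) exposed in duplicate for 48 h in serum-free induction medium to 8-point half-log series from 100 uM in 0.5% DMSO; mRNA by qRT-PCR normalised to ACTB, GAPDH, POLR2A; bidirectional fit versus DMSO.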

Read-out in assay [7]: Signal transducer and activator of transcription 3 (Homo sapiens) (UniProt P40763)
Put plainly: LTEA_HepaRG_STAT3: Life Technologies and Expression Analysis (LTEA) Assay for Signal transducer and activator of transcription (STAT3) using HepaRG (AID 2283529). Particulars: mRNA level, 48 h; actives raise or lower the signal. The method, boiled down: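 HepaRG, 48 h exposure, 8-pt half-log series (top 100 uM), 0.5% DMSO vehicle, duplicates. Readout: STAT3 transcript by Fluidigm qRT-PCR, housekeeping-normalized; bidirectional fit vs DMSO baseline.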

Read-out in assay [8]: solute carrier (SLCO1B1), SLCO1B1 (gene 10599)
Put plainly: LTEA_HepaRG_SLCO1B1: Life Technologies and Expression Analysis (LTEA) Assay for solute carrier (SLCO1B1) using HepaRG (AID 2283530). Particulars: mRNA level, 48 h; actives raise or lower the signal. The method, boiled down:
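HepaRG, serum-free induction medium, 48 h dosing, 8-pt half-log from 100 uM, 0.5% DMSO vehicle, duplicates. Readout: SLCO1B1 mRNA, qRT-PCR, ACTB/GAPDH/POLR2A normalization; up or down fit vs DMSO.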

Read-out in assay [9]: Transforming Growth Factor (TGFA), TGFA (gene 7039)
Kind of assay: LTEA_HepaRG_TGFA: Life Technologies and Expression Analysis (LTEA) Assay for Transforming Growth Factor (TGFA) using HepaRG (AID 2283532). The settings on record: mRNA level, 48 h; actives raise or lower the signal. The method, boiled down:
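qRT-PCR read-out of TGFA transcript, normalized to three housekeeping genes, fitted bidirectionally against 0.5% DMSO baseline. Human HepaRG cultures received chemicals for 48 h at eight half-log concentrations, top 100 uM.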

Read-out in assay [10]: Transforming Growth Factor (TGFB1), TGFB1 (gene 7040)
Kind of assay: LTEA_HepaRG_TGFB1: Life Technologies and Expression Analysis (LTEA) Assay for Transforming Growth Factor (TGFB1) Transporter using HepaRG (AID 2283533). The settings on record: mRNA level, 48 h; actives raise or lower the signal. The method, boiled down: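 HepaRG, 48 h post-plating, switched to serum-free induction medium; chemicals 100 uM top, half-log, 8 pts, 0.5% DMSO, dup; 48 h exposure; RNA → Fluidigm TaqMan qRT-PCR; norm ACTB/GAPDH/POLR2A; bidirectional fit vs DMSO.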

Read-out in assay [11]: TIMP1, TIMP1 (gene 7076)
Kind of assay: LTEA_HepaRG_TIMP1: Life Technologies and Expression Analysis (LTEA) Assay for TIMP1 using HepaRG (AID 2283534). Particulars: mRNA level, 48 h; actives raise or lower the signal. The method, boiled down:
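Readout is TIMP1 mRNA level measured by qRT-PCR and normalized to three housekeeping genes. Human HepaRG cells were treated for 48 h in duplicate at eight concentrations up to 100 uM (0.5% DMSO); gain or loss fitted against DMSO.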

Read-out in assay [12]: Thyroid Hormone Responsive (THRSP), THRSP (gene 7069)
Put plainly: LTEA_HepaRG_THRSP: Life Technologies and Expression Analysis (LTEA) Assay for Thyroid Hormone Responsive (THRSP) using HepaRG (AID 2283536). Particulars: mRNA level, 48 h; actives raise or lower the signal. The method, boiled down: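 qRT-PCR read-out (Fluidigm TaqMan), housekeeping-normalized (ACTB/GAPDH/POLR2A). HepaRG, 48 h chemical exposure, 8-pt half-log series from 100 uM in 0.5% DMSO, duplicates. Bidirectional curve fit vs 0.5% DMSO baseline.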

Read-out in assay [13]: Cellular tumor antigen p53 (Homo sapiens) (UniProt P04637)
Kind of assay: LTEA_HepaRG_TP53: Life Technologies and Expression Analysis (LTEA) Assay for Tumor Protein P53 (TP53) using HepaRG (AID 2283537). The settings on record: mRNA level, 48 h; actives raise or lower the signal. The method, boiled down:
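Differentiated HepaRG cells in serum-free induction medium exposed 48 h in duplicate to 8 half-log concentrations, top 100 uM, 0.5% DMSO. TP53 mRNA by TaqMan qRT-PCR (Fluidigm), normalized to ACTB, GAPDH, POLR2A; fitted bidirectionally versus DMSO.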

Read-out in assay [14]: UDP glucuronosyltransferase (UGT1A1), UGT1A1 (gene 54658)
Put plainly: LTEA_HepaRG_UGT1A1: Life Technologies and Expression Analysis (LTEA) Assay for UDP glucuronosyltransferase (UGT1A1) using HepaRG (AID 2283538). Particulars: mRNA level, 48 h; actives raise or lower the signal. In outline: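 UGT1A1 transcript level, measured by qRT-PCR with three housekeeping genes for normalization, after 48 h treatment of human HepaRG cells (0.5% DMSO, duplicates, up to 100 uM, half-log steps, 8 points). Curves fit both directions against DMSO baseline.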

Read-out in assay [15]: UDP glucuronosyltransferase (UGT1A6), UGT1A6 (gene 54578)
Kind of assay: LTEA_HepaRG_UGT1A6: Life Technologies and Expression Analysis (LTEA) Assay for UDP glucuronosyltransferase (UGT1A6) using HepaRG (AID 2283539). The settings on record: mRNA level, 48 h; actives raise or lower the signal. The method, boiled down: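 HepaRG, 48 h post-plating switch to serum-free induction medium; chemical 48 h, 100 uM top, half-log x8, duplicate, 0.5% DMSO. Phenobarbital 1mM induction control. UGT1A6 mRNA by TaqMan qRT-PCR; gain/loss fit vs DMSO.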

Read-out in assay [16]: X-box binding protein 1 (XBP1), XBP1 (gene 7494)
Kind of assay: LTEA_HepaRG_XBP1: Life Technologies and Expression Analysis (LTEA) Assay for X-box binding protein 1 (XBP1) using HepaRG (AID 2283540). The settings on record: mRNA level, 48 h; actives raise or lower the signal. The method, boiled down: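 Transcript levels of XBP1, measured by qRT-PCR and normalised to three housekeeping genes, were fitted bidirectionally relative to 0.5% DMSO controls. Human HepaRG cells received eight-point half-log dilutions from 100 uM for 48 h.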

Assay [17] can be described thus: LTEA_HepaRG_LDH_cytotoxicity: Cytotoxicity Assessment in the Life Technologies and Expression Analysis (LTEA) Assay (AID 2283563; active = hit-call score of the fitted dose curve at least 0.9, where 1 is the maximum;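 for AC50: LDH activity released into spent culture medium as a marker of cell death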). In outline:
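Cells were thawed and plated for 48 h. Medium was then replaced with serum-free induction medium. Chemicals (8 half-log points, maximum 100 uM, 0.5% DMSO) were added in duplicate for 48 h, after which spent medium was assayed for LDH.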

Read-out in assay [18]: Phosphatase and tensin (PTEN), PTEN (gene 5728)
Put plainly: LTEA_HepaRG_PTEN: Life Technologies and Expression Analysis (LTEA) Assay for Phosphatase and tensin (PTEN) using HepaRG (AID 2283523). The settings on record: mRNA level, 48 h; actives raise or lower the signal. In outline: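 HepaRG, 48 h exposure, 8-pt half-log series from 100 uM top, 0.5% DMSO vehicle, duplicates. Readout: Fluidigm qRT-PCR of PTEN transcript; housekeeping normalization (ACTB, GAPDH, POLR2A). Gain or loss fitted relative to DMSO baseline.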

Read-out in assay [19]: Tumor necrosis factor receptor 1 (TNFRSF1A), TNFRSF1A (gene 7132)
Kind of assay: LTEA_HepaRG_TNFRSF1A: Life Technologies and Expression Analysis (LTEA) Assay for Tumor necrosis factor receptor 1 (TNFRSF1A) using HepaRG (AID 2283535). The settings on record: mRNA level, 48 h; actives raise or lower the signal. The method, boiled down:
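Read-out is TNFRSF1A transcript level by TaqMan qRT-PCR, normalized to three housekeeping genes, scored as gain or loss of signal versus 0.5% DMSO. Human HepaRG cells received test chemicals for 48 h at up to 100 uM (half-log series).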

Active and inactive are the calls of the source. Rule for the calls, unless noted: active = hit-call score of the fitted dose curve at least 0.9, where 1 is the maximum; inactive = score below 0.9.

Sequence of Signal transducer and activator of transcription 3 (Homo sapiens) (P40763 whole entry, looked up): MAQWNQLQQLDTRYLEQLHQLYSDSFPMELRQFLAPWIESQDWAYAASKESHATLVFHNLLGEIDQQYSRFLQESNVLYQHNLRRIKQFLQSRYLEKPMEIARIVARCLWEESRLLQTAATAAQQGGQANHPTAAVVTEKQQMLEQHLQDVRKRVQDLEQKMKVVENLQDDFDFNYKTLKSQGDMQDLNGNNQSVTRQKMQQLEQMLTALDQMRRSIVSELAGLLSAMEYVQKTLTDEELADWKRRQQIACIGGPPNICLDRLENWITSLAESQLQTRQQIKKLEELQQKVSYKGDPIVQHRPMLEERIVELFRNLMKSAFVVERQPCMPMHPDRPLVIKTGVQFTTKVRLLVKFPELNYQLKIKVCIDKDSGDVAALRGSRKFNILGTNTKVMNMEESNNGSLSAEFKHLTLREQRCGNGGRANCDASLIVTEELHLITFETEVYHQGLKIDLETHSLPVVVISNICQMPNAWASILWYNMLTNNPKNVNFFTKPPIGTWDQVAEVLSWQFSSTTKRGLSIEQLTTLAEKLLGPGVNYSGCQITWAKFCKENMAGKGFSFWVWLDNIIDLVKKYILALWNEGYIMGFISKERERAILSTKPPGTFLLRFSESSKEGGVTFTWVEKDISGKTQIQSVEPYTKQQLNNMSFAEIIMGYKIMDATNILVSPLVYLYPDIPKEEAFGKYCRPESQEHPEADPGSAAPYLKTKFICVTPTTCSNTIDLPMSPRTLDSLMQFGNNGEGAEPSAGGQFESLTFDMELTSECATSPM
Sequence of Nuclear factor erythroid 2-related factor 2 (Homo sapiens) (Q16236 whole entry, looked up): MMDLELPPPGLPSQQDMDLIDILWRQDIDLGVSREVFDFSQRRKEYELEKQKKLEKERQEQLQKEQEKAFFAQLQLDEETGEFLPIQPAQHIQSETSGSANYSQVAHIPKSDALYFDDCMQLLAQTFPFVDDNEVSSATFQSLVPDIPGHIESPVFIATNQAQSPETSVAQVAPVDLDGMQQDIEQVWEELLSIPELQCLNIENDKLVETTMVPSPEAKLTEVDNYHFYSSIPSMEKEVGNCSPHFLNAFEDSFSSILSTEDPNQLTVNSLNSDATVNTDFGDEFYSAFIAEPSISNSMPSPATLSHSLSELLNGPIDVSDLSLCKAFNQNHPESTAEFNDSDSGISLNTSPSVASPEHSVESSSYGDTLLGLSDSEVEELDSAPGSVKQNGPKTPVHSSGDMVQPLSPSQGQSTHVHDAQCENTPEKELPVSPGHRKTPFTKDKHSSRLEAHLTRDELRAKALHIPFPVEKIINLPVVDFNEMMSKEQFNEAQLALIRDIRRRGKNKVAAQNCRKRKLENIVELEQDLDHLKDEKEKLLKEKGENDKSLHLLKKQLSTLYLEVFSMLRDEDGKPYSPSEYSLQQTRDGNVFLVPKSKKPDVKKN
Sequence of Cellular tumor antigen p53 (Homo sapiens) (P04637 whole entry, looked up): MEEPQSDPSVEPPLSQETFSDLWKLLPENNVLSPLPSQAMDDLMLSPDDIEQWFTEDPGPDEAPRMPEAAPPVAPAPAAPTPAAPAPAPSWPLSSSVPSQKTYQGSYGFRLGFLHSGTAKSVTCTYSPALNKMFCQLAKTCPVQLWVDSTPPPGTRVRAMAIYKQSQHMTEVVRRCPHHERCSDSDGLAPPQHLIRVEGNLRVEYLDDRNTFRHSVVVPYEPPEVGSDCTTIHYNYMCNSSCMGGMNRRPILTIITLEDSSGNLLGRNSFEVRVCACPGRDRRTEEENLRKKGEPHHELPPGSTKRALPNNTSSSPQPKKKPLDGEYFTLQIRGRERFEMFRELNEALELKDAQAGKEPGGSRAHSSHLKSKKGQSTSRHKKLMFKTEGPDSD

In the case of `O=C(O)COc1ccc(Cl)cc1Cl`, the outcome in assay [1], in [2], in [4], in [5], in [6] and in assay [7] was inactive. The call in assay [8], in assay [9], in [10], in [11], in assay [12] and in assay [13] was inactive. The outcome in assay [14], in assay [15], in [16] and in [17] was inactive. In addition, the AC50 in assay [3] was 38.5 µM (active).
As to `CCCN(CCC)c1c([N+](=O)[O-])cc(C(F)(F)F)cc1[N+](=O)[O-]`, the outcome in assay [1], in assay [18], in [2], in assay [3], in assay [4] and in [5] was inactive. Also, the result in assay [6], in assay [7], in assay [8], in assay [9], in [10] and in [11] was inactive. Further, the outcome in [12] and in [17] was inactive. Moreover, the AC50 in assay [14] is 29.2 µM (active).
`O=C(Nc1ccccc1)Nc1cnns1`: the molecule was called inactive in assay [1], in [4], in [5], in assay [6], in assay [7] and in [9]. The outcome in assay [10], in assay [11], in assay [19] and in assay [13] was inactive. Besides, the half-maximal activity concentration (AC50) in assay [2] was 70 µM (active); in assay [3], 62.4 µM (active); in [8], 74.2 µM (active); in [12] it was 73.5 µM (active); in assay [14], 87.2 µM (active); in [17], 77.2 µM (active).
